Results filed as inconclusive are left out. A call without a number means that no potency is given here. Active and inactive are the calls of the source. Calls follow the shape of the dose curve; as a rule, active = well fitted inhibition curve with a large enough effect; inconclusive = small, poorly fitted or top-dose-only effect; inactive = flat fitted curve, though single readings scatter.
Target: Aldehyde dehydrogenase, mitochondrial (Homo sapiens) (UniProt P05091)
Experiment: qHTS for Inhibitors of the Aldehyde Dehydrogenase Family (ALDH2) Primary screen (AID 2061308); also: nearly all actives have a fitted effect of over 55% in size

SMILES: CN1CCc2ccc3c4c2[C@]1(C)Cc1cccc(c1-4)OCO3
- Potency: inactive

SMILES: Cc1ccnc(NC(=S)N2CCN(c3ccc(Br)cc3)CC2)c1
- Potency: inactive

SMILES: CS(=O)(=O)c1cccc(-c2csc(N3CCC(C(N)=O)CC3)n2)c1
- Potency: inactive

SMILES: C=C1CCC2C(C)(CO[C@@H]3O[C@H](CO)[C@@H](O)[C@H](O)[C@H]3O)C(O)CCC2(C)C1C(=O)CC1=CCOC1=O (stereo partly specified)
- Potency: inactive

SMILES: O=C(O)c1cccc(-c2noc(-c3ccccc3Cl)n2)c1
- Potency: inactive

SMILES: COc1ccc(C(O[C@@H]2O[C@H](CO)[C@@H](O)[C@H](O)[C@H]2O)C(CO)Oc2ccc(/C=C/CO)cc2OC)cc1O (stereo partly specified)
- Potency: inactive

SMILES: O=C(NCCc1ccc(O)c(O)c1)c1cc2sccc2n1Cc1ccccc1
- Potency: inactive

SMILES: FC(F)(F)c1cc(Cl)cc(-c2ccc(CNc3nc(-c4ccccc4C(F)(F)F)nc4ccccc34)cc2)c1
- Potency: inactive

SMILES: Oc1ccc(CNc2ccccc2C(F)(F)F)c2cccnc12
- Potency: inactive

SMILES: COc1cccc(Cn2ncc3c4sc(B(O)O)cc4n(C)c3c2=O)c1
- Potency: inactive

SMILES: O=C(NO)c1cnc(N2CCN(S(=O)(=O)c3ccc4ccccc4c3)CC2)nc1
- Potency: inactive

SMILES: C=C1/C(=C/C=C2\CCC[C@@]3(C)C2CCC3[C@H](C)/C=C/[C@@H](O)C2CC2)C[C@@H](O)C[C@@H]1O (stereo partly specified)
- Potency: inactive

SMILES: COc1ccc2nc(-c3cccc(C)c3)sc2c1
- Potency: inactive

SMILES: Cn1cc(CCn2cnc(-c3cnn(C)c3)c2-c2ccc(C#N)cc2)cn1
- Potency: inactive

SMILES: C/C(=C\c1ccccc1)C1Nc2cccc3cccc(c23)N1
- Potency: inactive

SMILES: Cc1ccc(-c2ccc(=O)n(CC(=O)NCCc3ccccc3)c2)cc1
- Potency: inactive
